# Cruzain noTriton: cruzain (T. cruzi) inhibition without detergent | Potency, µM, without a hit: max response, negative = inhibition, hits mostly inhibitors | P25779 | purified cruzain, Z-FR-AMC fluorescence, no detergent | actives 2.3% (n = 200,000);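 also: plate controls were enzyme without inhibitor for no effect and buffer without enzyme for full effect; nearly all actives have a fitted effect of over 40% in size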
# Target sequence (P25779 123-467 limits assumed): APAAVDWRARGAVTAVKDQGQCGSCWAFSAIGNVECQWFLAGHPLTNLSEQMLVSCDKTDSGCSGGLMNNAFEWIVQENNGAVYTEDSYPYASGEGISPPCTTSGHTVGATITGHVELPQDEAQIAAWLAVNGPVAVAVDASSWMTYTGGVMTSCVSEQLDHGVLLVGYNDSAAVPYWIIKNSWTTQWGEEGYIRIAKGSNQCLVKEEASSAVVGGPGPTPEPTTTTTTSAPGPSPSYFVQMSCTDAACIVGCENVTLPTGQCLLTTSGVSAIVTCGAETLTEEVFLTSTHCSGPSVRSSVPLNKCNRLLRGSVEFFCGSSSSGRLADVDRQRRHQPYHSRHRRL
#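 Detergent-free condition (0.00005% Triton X-100) in acetate buffer pH 5.5 with DTT. 1.5 nM enzyme and compound were pre-mixed 15 min, then 2 uM Z-FR-AMC substrate added; reaction progress from fluorescence change between first and third reads (60 s).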
# Cruzain inh Det: cruzain (T. cruzi) inhibition with detergent; P25779; purified cruzain, Z-FR-AMC fluorescence, 0.01% Triton; Potency, µM, for the others: max response, negative = inhibition, usual class: inhibitors; actives 0.43% (n = 200,000); AID 1478;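 also: plate controls were neutral wells for no effect and buffer without enzyme for full effect; nearly all actives have a fitted effect of over 40% in size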
#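 15 min RT preincubation of 1.5 nM cruzain with compound, then 2 uM Z-FR-AMC added; kinetic AMC fluorescence, 60 s delta. Triton X-100 0.01%, pH 5.5.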
# Active calls of the source: *; u = inconclusive. Only some compounds are listed: those with a hit (about 2.4% of all), similar ones and a draw of the others. Calls follow the shape of the dose curve; as a rule, active = well fitted curve in the direction sought with a large enough effect; inconclusive = small, poorly fitted or top-dose-only effect, or another doubt; inactive = no such curve, though single readings can be large; an effect the other way counts as inactive or inconclusive. Potency is read from the fitted curve at half-maximal effect.
SMILES,Cruzain noTriton,Cruzain inh Det
Cc1cc(/C=C(\C#N)C(=O)Nc2ccc(Cl)cc2)c(C)n1-c1ccc(N2CCOCC2)c([N+](=O)[O-])c1,7.9µM*,-6%
CCOC(=O)C1=C(CSc2nc(CC)c(C)cc2C#N)OC(N)=C(C#N)C1c1ccccc1 (configuration not stated),-18%,-6%
O=C(CNC(=O)c1ccccc1F)OCC(=O)N1CCCc2ccccc21,10µM*,10µM*
O=C1N/C(=C/c2cccn2-c2ccccc2)C(=O)N1Cc1ccc(F)cc1,13µM*,-5%
CCCCc1cc(=O)oc2c(CN(CC)CC)c(O)c(Cl)cc12,u,28µM*
COc1ccc(-n2c(SCc3nc(-c4ccc(C)cc4)no3)nnc2-c2ccccc2)cc1,u,-6%
Cc1ccc2c(=O)c(C(=O)c3cccc(Cl)c3)cn(CC(=O)Nc3ccc4c(c3)OCCO4)c2n1,5%,-4%
CC(C)(C)c1ccc(O)c(CN(Cc2c(O)ccc3ccccc23)C2CCCCC2)c1,-1%,-2%
COC(=O)c1ccc(NC(=O)c2cc(=O)c3ccc(C)cc3o2)cc1,-8%,-1%
O=C(NCc1ccccc1Cl)C1CCCN(C(=O)c2cnn(-c3ccc(F)cc3)c2-n2cccc2)C1 (configuration not stated),u,-26%
Cc1cccc(NC(=O)NCc2ccc3c(c2)cc(C)n3C)c1,7.9µM*,6%
CC(C)[C@@H](CC(=O)N[C@@H]1CCNC[C@H]1C(=O)N[C@H](CC(=O)N[C@@H](CCC(=O)O)CC(=O)O)Cc1c[nH]c2ccccc12)NC(=O)C[C@H](Cc1ccccc1)NC(=O)[C@@H]1CNCC[C@H]1N,0%,5%
O=C(Nc1nc2ccccc2s1)c1cc(-c2ccccc2)nn1-c1ccccc1,10µM*,-2%
O=C(/C=C/c1cccs1)N1CCOCC1,6.3µM*,-6%
Cc1cccc(NC(=O)c2ccc(-c3ccccc3)s2)c1,-22%,-10%
CCOC(=O)c1c(NC(=O)C2CCCN(S(=O)(=O)c3ccc(C)cc3)C2)sc2c1CCCC2 (configuration not stated),16µM*,0%
CCCCCn1c(CCNC(=O)c2cccs2)nc2ccccc21,13µM*,-22%
Cc1ccc2c(c1)-c1c(c(C(=O)N3CCN(c4cc(Cl)ccc4C)CC3)nn1C)CS2,4%,2%
Cc1c(-c2nsc(NC(=O)c3ccc(Cl)cc3)n2)nnn1-c1ccc(C(C)C)cc1,u,3%
CCOC(=O)NC(=O)/C(C#N)=N\Nc1ccc(Cl)cc1,5µM*,-2%
Cc1ccc(Cl)cc1Nc1sc(C(=O)c2ccc(F)cc2)c(N)c1S(C)(=O)=O,-27%,-12%
COc1ccc(-c2nnc(SCC(=O)NCCc3ccc(OC)c(OC)c3)nc2-c2ccc(OC)cc2)cc1,u,-12%
O=c1[nH]c(/C=C/c2ccccc2[N+](=O)[O-])nc2ccccc12,0%,-4%
Cc1ccccc1OCc1nnc(SCc2cc(=O)c3cc(F)ccc3[nH]2)n1C,-8%,4%
CCOc1ccc(-c2nnc(SCC(=O)Oc3ccccc3)o2)cc1,-5%,-4%
SMILES,Cruzain noTriton,Cruzain inh Det
CCOc1ccccc1CNC(=O)c1ccc2nc(Cc3ccc(OC)cc3)oc2c1,6%,-4%
CCOc1cccc(C2c3[nH]c4ccccc4c3CCN2C(=O)CSCc2ccc(F)cc2)c1 (configuration not stated),-3%,8%
c1ccc(-c2ccc(-c3csnn3)cc2)cc1,20µM*,4%
Cc1ccc(NC(=O)c2oc3ccccc3c2NC(=O)c2cc3ccccc3o2)cc1,u,0%
CCOc1ccc(C(=O)NCc2nc(-c3ccc(Cl)cc3)no2)cc1OCC,-5%,-2%
CCCSc1nnc2c(n1)OC(c1sccc1C)Nc1ccccc1-2 (configuration not stated),-10%,-8%
COc1ccc(-c2nc3cnc(N4CCN(C)CC4)nc3n(C)c2=O)cc1,-17%,-1%
Cc1cc(C(=O)COC(=O)CC2Sc3ccccc3NC2=O)c(C)n1-c1ccc2c(c1)OCO2 (configuration not stated),25µM*,-1%
Cn1c(=O)n(C)c2cc(N3CCOCC3)c(NS(=O)(=O)c3ccc(Cl)cc3)cc21,u,0%
Cc1nn2c(N)c(C#N)cnc2c1-c1ccccc1,10%,-5%
Cc1noc(C)c1-c1nccc(N(C)C)n1,-4%,-2%
Cc1ccc(F)cc1NCC(=O)Nc1ccc(Br)cc1,-6%,-7%
CCc1ccc(S(=O)(=O)c2nnn3c2nc(NC2CCCC2)c2sccc23)cc1,14%,-2%
CCOC(=O)c1sc(N(Cc2ccccc2)C(=O)COC(=O)c2ccc(O)cc2)nc1C,16µM*,-5%
COc1ccc(NC(=O)CSc2nnc(N)s2)cc1,-3%,0%
O=C1CSC(c2cn(-c3ccccc3)nc2-c2ccc3c(c2)OCCO3)N1CCN1CCOCC1 (configuration not stated),u,-1%
Clc1ccc2[nH]c3c(NCC4CCCO4)ncnc3c2c1 (configuration not stated),20µM*,u
Cc1ccc(/C=C/C(=O)c2nc3ccccc3[nH]2)cc1,-8%,3%
Cc1ccc(C(=O)N/C(=C/c2ccco2)C(=O)OCN2C(=O)c3ccccc3C2=O)cc1,0.4µM*,0.35µM*

# Bioassay records: PubChem BioAssay, National Center for Advancing Translational Sciences (NCATS)
